{"source": "PubChem BioAssay AID463212", "about": "(Sanford-Burnham Center for Chemical Genomics, 2010)", "note": "Among all 330,000 compounds or so, about 4,400 (1.3%) were called active. Many of the other results were omitted from the sample, so actives are more common in it than they were. Values without a mark were called inactive.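 Rule for the calls: active = growth inhibition of the mutant yeast at or above 50%; inactive = the rest.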"}
{"test": "growth inhibitors of tim23-1 mutant yeast, primary screen, luminescence, uHTS (AID 463212);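 note: temperature-sensitive mutant grown at 25 °C; plate controls were DMSO-treated mutant yeast for no effect and medium wells lacking yeast for full effect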", "settings": "S. cerevisiae tim23-1 growth, BacTiter-Glo luminescence, 24 h; at 20 µM; hits give high values"}
{"smiles": "O=c1ccc2cc(S(=O)(=O)Nc3ccccc3F)ccc2o1", "inhibition": "17.6%"}
{"smiles": "CCN(C(=O)c1cc([N+](=O)[O-])ccc1NCc1cccnc1)c1ccccc1", "inhibition": "24.3%"}
{"smiles": "NS(=O)(=O)c1ccc(CCNC(=O)NC2CCCCC2)cc1", "inhibition": "8.17%"}
{"smiles": "O=[N+]([O-])c1ccc2nc(-c3ccccn3)[nH]c2c1", "inhibition": "46.5%"}
{"smiles": "Cc1cc2c(cc1C)N(C(=O)CN1C(=O)c3ccccc3C1=O)C(C)(C)c1ssc(=S)c1-2", "inhibition": "30.3%"}
{"smiles": "O=C(c1[nH]ncc1-c1ccc(Cl)cc1)C1CO1", "note": "(stereo not drawn)", "inhibition": "43.9%"}
{"smiles": "N/C(Cc1ccc([N+](=O)[O-])cc1)=N\\OC(=O)C1CCCCC1", "inhibition": "58.8% (active)"}
{"smiles": "Cc1ccc(-n2cnc3ncnc(-c4ccccc4)c32)cc1", "inhibition": "15.5%"}
{"smiles": "Cc1c(NC(=O)c2cc(-c3ccc(Cl)s3)nc3ccccc23)c(=O)n(-c2ccccc2)n1C", "inhibition": "25.7%"}
{"smiles": "O=C1OCCN1C(=O)[C@H]1[C@H](c2ccccc2)C(c2ccc(F)cc2)=NN1c1ccccc1", "inhibition": "49.4%"}
{"smiles": "COc1ccc(-c2cc3ncccc3cn2)cc1", "inhibition": "9.46%"}
{"smiles": "Nn1c(SCC(=O)NC2CCCc3ccccc32)nnc1C1CC1", "note": "(stereo not drawn)", "inhibition": "2.69%"}
{"smiles": "CCOC(=O)C1CCN(C(=O)c2cccc(S(=O)(=O)N(CC)c3ccccc3)c2)CC1", "inhibition": "14.3%"}
{"smiles": "CCN(CC(=O)Nc1cc(Cl)ccc1C)C(=O)CSCc1ccccc1", "inhibition": "18.4%"}
{"smiles": "CC(=O)N1CC(=O)N(CC(=O)Nc2ccc(Br)cc2)C1=S", "inhibition": "10.5%"}
{"smiles": "COc1ccc(NC(=O)NNC(=O)COc2cc(C)c(Cl)c(C)c2)c(OC)c1", "inhibition": "-17.4%"}
{"smiles": "Cc1ccc(N=Cc2c(O)cc(C)oc2=O)c(C)c1", "inhibition": "96.2% (active)"}
{"smiles": "CN1CCN(C(=O)c2ccc(-c3ccc(Br)cc3)o2)CC1", "inhibition": "4.87%"}
{"smiles": "CC1CCCCC12NC(=O)N(CC(=O)N1CCN(c3ccccc3)CC1)C2=O", "note": "(stereo not drawn)", "inhibition": "17.7%"}
{"smiles": "O=C(c1cc(-c2ccc(O)cc2)on1)N1CCOCC1", "inhibition": "12.7%"}
{"smiles": "CC(C)(C)OC(=O)NCCCC1=CC2=CC(=O)C(C)(OC(=O)c3ccco3)C(=O)C2=CO1", "note": "(stereo not drawn)", "inhibition": "13.3%"}
{"smiles": "CN(C)/N=C/c1cn(-c2ccccc2)nc1-c1cccnc1", "inhibition": "50.3% (active)"}
{"smiles": "COc1cc(NC(=O)c2ccc3c(c2)OCO3)ccc1NC(=O)c1cccs1", "inhibition": "-5.22%"}
{"smiles": "O=C(Nc1cc(S(=O)(=O)N2CCOCC2)ccc1N1CCOCC1)c1c(F)cccc1Cl", "inhibition": "14.4%"}
{"smiles": "CCn1c(=O)c(C(=O)NCc2ccc3c(c2)OCO3)c(O)c2ccccc21", "inhibition": "28.6%"}
{"smiles": "Cc1onc(NC(=O)c2ccc([N+](=O)[O-])o2)c1Br", "inhibition": "55.6% (active)"}
{"smiles": "CC(C)(C)c1ccc(OC2=CS(=O)(=O)c3ccccc32)cc1", "inhibition": "20.4%"}
{"smiles": "Cc1ccc(C(=O)COc2cccc(NC(=O)c3ccco3)c2)cc1", "inhibition": "54.5% (active)"}
{"smiles": "CC(=NCc1ccco1)c1c(C(F)(F)F)[nH]n(-c2nc3ccccc3s2)c1=O", "inhibition": "22.4%"}
{"smiles": "S=C(Nc1ccc(Br)cc1Cl)N1CCC2(CC1)OCCO2", "inhibition": "20.7%"}
{"smiles": "COc1ccc(C(=O)NCC(=O)N/N=C/c2ccc([N+](=O)[O-])o2)cc1OC", "inhibition": "87.3% (active)"}
{"smiles": "COC(=O)[C@]1(C)N[C@H](c2ccc(-c3ccc(Cl)c(Cl)c3)cc2)[C@@H]2C(=O)N(C)C(=O)[C@@H]21", "inhibition": "30.7%"}
{"smiles": "Cc1ccc(-n2c(=O)c(C#N)cc3c(=O)n4ccccc4nc32)cc1C", "inhibition": "-9.74%"}
{"smiles": "C/C(=N\\NC(=O)c1ccc(NS(=O)(=O)c2cccs2)cc1)c1ccc2ccccc2c1", "inhibition": "10.6%"}
{"smiles": "Cc1cccc(C(C)C)c1NC(=O)COC(=O)C1CC(=O)N(Cc2ccccc2)C1", "note": "(stereo not drawn)", "inhibition": "-6%"}
{"smiles": "COc1ccc(C2CC(c3ccc(C)cc3)Nc3ncnn32)cc1", "note": "(stereo not drawn)", "inhibition": "27.1%"}
{"smiles": "c1ccc2cc(CCCc3cc4ccccc4cn3)ncc2c1", "inhibition": "51.6% (active)"}
{"smiles": "Cc1ccc(C(=O)NC23CC4CC(CC(C4)C2)C3)c(Cl)c1", "inhibition": "20.2%"}
{"smiles": "O=C(Cc1ccccc1)NCC1OCCc2ccccc21", "note": "(stereo not drawn)", "inhibition": "4.02%"}
{"smiles": "CC[C@]1(C(=O)OC)[C@H]2C(=O)N(Cc3ccccc3)C(=O)[C@H]2[C@H]2CN=C(SCc3ccc(Cl)cc3)N21", "inhibition": "53.5% (active)"}
{"smiles": "CC(Oc1ccc2c(-c3ccccc3)cc(=O)oc2c1)C(=O)NC(Cc1c[nH]c2ccccc12)C(=O)O", "note": "(stereo not drawn)", "inhibition": "21%"}
{"smiles": "COc1ccc(C)cc1NC(=O)CSc1nnc(CC(=O)Nc2ccccc2F)n1C", "inhibition": "3.22%"}
{"smiles": "COc1cccc(N2C(=O)CN(Cc3ccccc3)C2=S)c1", "inhibition": "44.3%"}
{"smiles": "CC/C(=N\\NC(=S)NC(C)C)c1ccc(OC(F)F)cc1", "inhibition": "30.3%"}
{"smiles": "Cc1ccccc1OCC(=O)Nc1ccc(N2CCN(C(=O)C(C)C)CC2)c(Cl)c1", "inhibition": "52.8% (active)"}
{"smiles": "O=C(c1cc2ccccc2o1)N1CCN(Cc2ccccc2)CC1", "inhibition": "12.6%"}
{"smiles": "COc1cc(SC)ccc1C(=O)Nc1nc(C)cs1", "inhibition": "51.1% (active)"}
{"smiles": "CCCc1c(C(=O)Nc2ccc(F)cc2)cnn1-c1ccccc1", "inhibition": "55.9% (active)"}
{"smiles": "CCOc1ccc(NC(=O)CCC(=O)n2nc(C)cc2C)cc1", "inhibition": "14.6%"}
{"smiles": "CCc1ccc(C(=O)NC(=S)Nc2ccccc2N2CCOCC2)cc1", "inhibition": "53.9% (active)"}
{"smiles": "Cc1ccc(-c2csc(NCCc3nc4cc(Cl)c(Cl)cc4n3CCOCCO)n2)cc1", "inhibition": "25.4%"}
{"smiles": "Cc1nn(CC(=O)NCc2ccccn2)c(C)c1[N+](=O)[O-]", "inhibition": "24.7%"}
{"smiles": "Cc1cc(C)nc(NC2=NCC(=O)N2c2ccc(Cl)cc2)n1", "inhibition": "-5.7%"}
{"smiles": "CN(c1ccccc1)S(=O)(=O)c1cccc(NC(=O)Cc2c(F)cccc2Cl)c1", "inhibition": "23.3%"}
{"smiles": "O=C(Nc1nnc(SCc2c(Cl)cccc2Cl)s1)c1cccc([N+](=O)[O-])c1", "inhibition": "-8.16%"}
{"smiles": "CSc1ccccc1-c1nnc(-c2ccc(Cl)cc2)o1", "inhibition": "21.3%"}
{"smiles": "Cc1ccc(NC(=S)N2CCN(c3ncccn3)CC2)cc1C", "inhibition": "19%"}
{"smiles": "CCN1CCc2nc(NC(=O)c3cc(F)c(F)cc3Cl)sc2C1", "inhibition": "4.64%"}
